Data: PMC4336329 (PLoS ONE, 2015)
Among all 310,000 compounds or so, about 14,000 (4.5%) showed an effect of 50% or more. The effect is printed as a negative number. Many of the other results were omitted from the sample, so strong results are more common in it than they were.

Biological target: human ether-à-go-go-related gene (hERG) potassium channel (human, UniProt Q12809)
Experiment: primary screen, population patch clamp on CHO cells stably expressing hERG; higher = less effect of the substance
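Also: peak tail current of the secondary pulse compared with the same well before compound.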

Chain of human ether-à-go-go-related gene (hERG) potassium channel (Q12809 whole entry, looked up): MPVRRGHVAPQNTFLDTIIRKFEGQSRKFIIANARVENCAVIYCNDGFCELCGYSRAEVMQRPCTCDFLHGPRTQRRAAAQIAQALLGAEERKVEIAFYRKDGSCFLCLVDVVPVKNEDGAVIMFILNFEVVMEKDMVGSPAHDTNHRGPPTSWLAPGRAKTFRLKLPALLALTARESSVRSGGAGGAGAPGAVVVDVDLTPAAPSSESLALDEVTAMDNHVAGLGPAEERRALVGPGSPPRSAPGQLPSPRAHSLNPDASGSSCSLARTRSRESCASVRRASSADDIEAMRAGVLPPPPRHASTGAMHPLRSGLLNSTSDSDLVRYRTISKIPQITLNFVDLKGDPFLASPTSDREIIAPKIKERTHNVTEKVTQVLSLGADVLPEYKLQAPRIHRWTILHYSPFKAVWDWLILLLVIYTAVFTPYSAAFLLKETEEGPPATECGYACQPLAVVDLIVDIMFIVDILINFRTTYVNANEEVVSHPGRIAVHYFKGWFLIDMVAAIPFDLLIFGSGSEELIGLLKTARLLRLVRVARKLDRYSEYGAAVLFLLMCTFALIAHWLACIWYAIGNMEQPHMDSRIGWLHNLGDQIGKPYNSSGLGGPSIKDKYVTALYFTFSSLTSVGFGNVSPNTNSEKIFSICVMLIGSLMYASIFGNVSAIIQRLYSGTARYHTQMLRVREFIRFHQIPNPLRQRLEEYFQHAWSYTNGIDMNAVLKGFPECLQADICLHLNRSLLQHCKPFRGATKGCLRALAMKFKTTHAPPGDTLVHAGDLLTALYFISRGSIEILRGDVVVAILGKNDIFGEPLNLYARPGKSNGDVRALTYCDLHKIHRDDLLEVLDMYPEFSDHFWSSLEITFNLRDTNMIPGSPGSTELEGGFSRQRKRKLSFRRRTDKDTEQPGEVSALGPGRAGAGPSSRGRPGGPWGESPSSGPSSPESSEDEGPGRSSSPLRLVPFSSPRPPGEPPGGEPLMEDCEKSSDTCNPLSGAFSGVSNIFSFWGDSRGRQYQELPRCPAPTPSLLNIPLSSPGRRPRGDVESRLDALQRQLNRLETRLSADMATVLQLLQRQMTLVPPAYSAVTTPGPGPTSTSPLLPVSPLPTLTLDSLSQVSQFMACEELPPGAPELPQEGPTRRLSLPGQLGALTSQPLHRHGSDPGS

SMILES	hERG current change (%, negative = inhibition) at 10uM [%]
N=c1c(C(=O)NC2CCCCC2)cc2c(=O)n3ccccc3nc2n1Cc1cccnc1	-73.3
S=C(Nc1ccccc1)Nc1ccc2cn[nH]c2c1	-14.5
COc1ccc(-c2nn(-c3ccccc3)cc2C(=O)NCCCn2ccnc2)cc1	-39.4
CC1CCN(C(C)C(=O)Nc2ccc(S(=O)(=O)N3CCCC3)cc2)CC1 (stereo not drawn)	-6.3
CC(C)CNC1=CC(=O)CC(c2ccco2)C1 (stereo not drawn)	6.11
O=C(COC(=O)/C=C/c1cccc(F)c1)NC1CCCC1	4.41
COc1ccccc1NC(=O)c1ccc2nc(C)c(C)nc2c1	-16.1
Cc1ccccc1N1CC(O)(c2cccs2)[N+]2=C1CCCC2.[Br-] (stereo not drawn)	-25.9
Cc1ccc(-c2nn(C)c(=O)c3ccccc23)cc1S(=O)(=O)NCCN(C)C	4.35
COc1cccc(N2CCN(C(=O)CCc3nnc4ccc(N5CCCC5)nn34)CC2)c1	-28.7
C/C(=N\NC(=O)c1c(Br)c(C)nn1C)c1cccc(NC(=O)c2ccccc2C)c1	-4.71
COc1ccc(-n2nc(C(=O)c3cccs3)cc(-c3nc4ccccc4[nH]3)c2=N)cc1	-4.53
CC(C)(C)c1ccc(S(=O)(=O)/N=C2\C=C(NS(=O)(=O)c3ccccc3)C(=O)c3ccccc32)cc1	-2.61
Cc1c(C(=O)NC2CCN(Cc3ccccc3)C2)oc2ccc(Br)cc12 (stereo not drawn)	-61.8
COc1ccccc1NS(=O)(=O)/C=C/c1ccccc1	-16.8
CCOC(=O)c1nn(-c2ccc(C)cc2)c(=O)cc1OCC(=O)Nc1cc(C)ccc1OC	-2.12
Cc1cc(CN(C)C(=O)c2ccc3nc(Cc4ccccc4F)oc3c2)on1	-5.71
CN(C)C(=O)CCC(=O)N1CCCCC1C(=O)Nc1ccc(Oc2ccccc2F)cc1 (stereo not drawn)	-43.9
CN(C)S(=O)(=O)c1ccc(C(=O)OCC(=O)Nc2ccccc2OC(F)F)cc1	-5.82
Cc1ccc2cc3cc(C(=O)NCCCN4CC(C)CC(C)C4)oc3nc2c1 (stereo not drawn)	-62.9
c1ccc(-c2nc(CSc3n[nH]c(-c4cccs4)n3)cs2)cc1	-15.1

SMILES	hERG current change (%, negative = inhibition) at 10uM [%]
CN1CCc2c(sc(NC(=O)C3CCCN3S(=O)(=O)c3ccc(Cl)s3)c2C(N)=O)C1.Cl (stereo not drawn)	-63.6
CN1CCN(Cc2ccc(Sc3ccc(Cl)cc3)c([N+](=O)[O-])c2)CC1	-80.4
O=C(NCCCN1CCOCC1)C(=O)N/N=C/c1ccccc1	-20.2
Cc1c(C#N)c2ncnc(N)c2n1-c1ccccc1	5.64
O=C(COC(=O)CNC(=O)c1ccc([N+](=O)[O-])o1)Nc1ncc(Cl)cc1Cl	-54.9
CCOc1ccccc1C1CC(=O)NC2=C1C(=O)CCC2 (stereo not drawn)	13.6
CC(C)CN(C(=O)COC(=O)/C=C/c1ccccc1)C1CCS(=O)(=O)C1 (stereo not drawn)	-10.7
COc1ccc(F)c(CN2CCC(n3nccc3NC(=O)C3CCOC3)CC2)c1 (stereo not drawn)	5.47
CCCn1ncc2c(Nc3ccc(C)c(C)c3)ncnc21	-25.2
O=C(c1cccc(NS(=O)(=O)c2ccc(F)c(F)c2)c1)N1CCN(Cc2ccccc2)CC1	-26.8
COc1ccc(OC)c(S(=O)(=O)Nc2ccc3c(c2)n(C)c(=O)n3C)c1	1.61
CC(=O)c1cc(F)c(N2CCN(C(=O)Cc3ccccc3)CC2)cc1C	-11.5
Cc1ccc(S(=O)(=O)NC23CC4CC(CC(C4)C2)C3)cc1	3.97
COCCCn1c(=O)/c(=C\c2ccccc2OC(F)F)s/c1=C(/C#N)C(=O)NCCOC	-11.5
COc1ccccc1N1CCN(C(=O)CCc2nnc3ccc(N4CCCC4)nn23)CC1	-34.1
C=CCn1c(COc2ccccc2)nc2ccccc21	-7.62
CC1CCCCN1CCn1c(=S)[nH]c2cc3c(cc2c1=O)OCO3 (stereo not drawn)	-29
CCCC(=O)Nc1ccc2c(c1)nc(CN1CCCCC1)n2C	2.55
O=C(c1cccn2c(=O)c3cc(Cl)ccc3nc12)N1CCOCC1	-52.9
Cc1ccc(-n2nc3c(c2NC(=O)c2ccc4c(c2)OCO4)CS(=O)C3)cc1 (stereo not drawn)	7.09
COCC1CCN(C(=O)c2cc(COc3cncc(Cl)c3)on2)C1 (stereo not drawn)	5.09

SMILES	hERG current change (%, negative = inhibition) at 10uM [%]
COc1ccccc1C(=O)CSc1nccn1C	-11.1
O=C(CCCN1C(=O)/C(=C/c2ccccc2)SC1=S)NCCCn1ccnc1	-59.9
COCCOc1cc(N)c(Cl)cc1Cl	15.5
CC(CC(=O)Nc1cc(S(=O)(=O)N2CCOCC2)ccc1OCC(F)(F)F)c1ccccc1 (stereo not drawn)	-50.2
O=C(CCCn1c(=S)[nH]c2cc3c(cc2c1=O)OCO3)N1CCN(c2ccccc2F)CC1	20.6
O=S(=O)(Nc1ccccc1)c1ccc2c(c1)CCO2	11
COc1ccc(CN2CCOCCOCCOCCOCC2)cc1	-36
COc1ccc(NC(=O)C2CCC(=O)N2S(=O)(=O)c2ccc(C)cc2)c(OC)c1 (stereo not drawn)	-11
Cc1ccc(S(=O)(=O)N2CCCCC2)cc1NC(=O)COC(=O)C1CC2C=CC1C2 (stereo not drawn)	-62
O=C(Nc1ccc(F)cc1)C1CCCN(S(=O)(=O)c2cccc3cccnc23)C1 (stereo not drawn)	-49.3
CCOC(=O)c1c(N)nn(C(=O)c2ccccc2F)c1-c1ccc(OC)cc1	3.53
CCCn1c(=N)n(CC(O)c2ccc(C)cc2)c2ccccc21.Cl (stereo not drawn)	-65.6
Cc1ccnc2c(N3C(=O)C4C5c6ccccc6C(c6ccccc65)C4C3=O)cccc12 (stereo not drawn)	-2.78
O=C(CCN1C(=O)c2ccccc2C1=O)N1CCN(Cc2ccccc2)CC1	-22.8
O=C(c1ccccc1)N1CCN(c2nc3ccc([N+](=O)[O-])cc3s2)CC1	-55.4
COc1ccc(C(=O)Nc2cccc(-c3ccc4nncn4n3)c2)cc1OC	8.84
CCc1ccc(C2=NN(CCC(=O)N3CCC4(CC3)OCCO4)C(=O)CC2)cc1	-10.3
COc1ccc(CNC(=O)c2ccc3c(=O)n(CCCN4CCCC4=O)c(=S)[nH]c3c2)cc1	19
Cn1nc(C(=O)Nc2ccccc2)c2c1-c1ccccc1S(=O)(=O)C2	-0.138
CCOc1ccc(C(=O)Nc2cc(-c3nc4ccccc4[nH]3)ccc2Cl)cc1[N+](=O)[O-]	-29.1
Cc1cc(OC(C)C(=O)NCCCn2ccnc2)c2c(C)c(C)c(=O)oc2c1 (stereo not drawn)	-76.7

SMILES	hERG current change (%, negative = inhibition) at 10uM [%]
COc1ccc(NC(=O)NC2CCCc3ccccc32)c(OC)c1 (stereo not drawn)	13.3
O=S(=O)(c1ccccc1F)N1CCC(c2nc3ccccc3[nH]2)CC1	-13.3
CC(=O)CCc1ccc(OCC(O)CNC2CCCc3ccccc32)cc1.O=C(O)C(=O)O (stereo not drawn)	-49
CCn1nnnc1SCC(=O)c1ccc(NC(C)=O)cc1	0.37
COc1ccc(/C=C/c2cc(C(F)(F)F)[nH]c(=O)n2)cc1OC	-6.91
N#CCC(=O)Nc1ccc(C(=O)OCC(=O)c2ccc3c(c2)OCCO3)cc1	10.5
COc1cccc(-c2nn(C)c3sc(C(=O)NCCCN(C)Cc4ccccc4)cc23)c1	-52.2
C=C(C)c1cccc(C(C)(C)NC(=O)N2CCN(CC)CC2)c1	7.13
O=C(c1ccc2c3c(cccc13)CC2)C1CCCN(Cc2ccc(OCCO)cc2)C1 (stereo not drawn)	-70.4
CC(C)CCNCC(O)CON=C1c2ccccc2-c2ccccc21 (stereo not drawn)	-32.2
N#CCC(=O)N/N=C\c1ccc(OC/C=C/c2ccccc2)cc1	14.4
COc1ccc(C(=O)N2CCN(c3cnn(-c4ccccc4)c(=O)c3Cl)CC2)cc1	-71.3
S=C(Nc1ccccc1)Nc1nccs1	24.4
COc1ccccc1/C=C/C=N/NC(=O)c1cnccn1	13.5
COc1cccc(N2CCN(c3ccc(N4C(=O)CCC4=O)cc3[N+](=O)[O-])CC2)c1	13.7
CCOCCCNS(=O)(=O)c1cc2[nH]c3c(c2cc1C)C(=O)CC(C)(C)C3	-6.44
COc1ccccc1NC(=O)CN(Cc1ccco1)C(=O)c1cncc(Br)c1	-22.4
CCOc1cc(N2CCOCC2)c(OCC)cc1NC(=O)CSc1n[nH]c(N)n1	38.2
O=C(COC(=O)C1CCN(S(=O)(=O)c2cccs2)CC1)NCc1ccccc1	-23.6
Cc1ccc(NS(=O)(=O)c2ccc(C(=O)N3CCC3)cc2)cc1	15.7
Cn1nc([N+](=O)[O-])nc1Oc1ccccc1	-5.63
